# Screening results (PubChem)
# HepG2 viability: qHTS for Inhibitors of TGF-b: Cytotox Counterscreen. Potency, µM (series often up to 46.1 µM), for the others: at the top dose activity change, negative = cytotoxicity, actives largely listed as cytotoxic. 410,000 tested, 0.76% active. HepG2 CAGA-GFP viability, ATP luminescence, 18 h; further: potency means the concentration at half of the fitted maximal effect
#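 CellTiter-Glo luminescence gave cytotoxicity after 18 hours at 37 degrees C. The cells were HepG2 CAGA-GFP in 1% FBS DMEM, stimulated with 500 pg/mL TGF-beta after compound addition. %Activity was normalised to no-cell wells (complete cell-killing) and DMSO (no toxicity), and curves were fitted and classified.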
# ATXN viability: Viability Counterscreen for Primary qHTS for Inhibitors of ATXN expression | S2 cells (HEK-293 line with an ATXN2-luciferase reporter) viability, CellTiter-Fluor protease fluorescence, 24 h | Potency, µM (titrated, usually from 56.7 µM), hits mostly cytotoxic | 400,000 tested, 0.49% active | AID 651635, 2014; further: potency means the concentration at half of the fitted maximal effect; nearly all actives have a fitted effect of over 40% in size
# ATXN2 expr inh: Primary qHTS for Inhibitors of ATXN expression. 360,000 tested, 0.72% active. AID 1745845, 2022. Potency, µM (top dose mostly 57 µM), for the others: top-dose activity change, negative = inhibition, most hits filed as inhibitors. HEK-293 ATXN2-luciferase reporter, luminescence, 24 h; further: potency means the concentration at half of the fitted maximal effect; on the % scale 0 is the no-effect control and ±100 the full control effect; nearly all actives have a fitted effect of over 55% in size
#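 ATXN2-luciferase reporter cells (luciferase flanked by upstream and downstream ATXN2 gene portions) were treated 24 h at 37 °C with compounds at up to 57 uM. SteadyGlo luminescence gave expression; GF-AFC fluorescence gave viability.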
# TGFb SMAD3 inh: qHTS for Inhibitors of TGF-b; Potency, µM (series often up to 46.1 µM), for inactives: at the top dose activity, negative = inhibition, actives largely listed as inhibitors; HepG2 CAGA-GFP TGF-b/SMAD3 reporter, GFP fluorescence, 18 h; TGF-beta stimulated, 500 pg/mL final; 410,000 tested, 1.2% active; further: potency means the concentration at half of the fitted maximal effect; on the % scale 0 is the no-effect control and ±100 the full control effect; nearly all actives have a fitted effect of over 65% in size
#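 GFP signal (ex488/em500-530) from TGF-beta-stimulated HEPG2 CAGA-GFP cells, 500 pg/mL final, 18 h at 37 degrees C in DMEM plus 1% FBS, normalized to unstimulated and DMSO-stimulated controls.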
# D3 ag: qHTS of D3 Dopamine Receptor Agonist: qHTS. D(3) dopamine receptor (Homo sapiens), P35462. D3R DiscoveRx beta-arrestin cells, luminescence, 90 min. max activation, %. 410,000 tested, 0.58% active. AID 652048, 2013; in the data active means max activation above about 30%; further: 0% is about no effect
# Target sequence (P35462 whole entry, looked up): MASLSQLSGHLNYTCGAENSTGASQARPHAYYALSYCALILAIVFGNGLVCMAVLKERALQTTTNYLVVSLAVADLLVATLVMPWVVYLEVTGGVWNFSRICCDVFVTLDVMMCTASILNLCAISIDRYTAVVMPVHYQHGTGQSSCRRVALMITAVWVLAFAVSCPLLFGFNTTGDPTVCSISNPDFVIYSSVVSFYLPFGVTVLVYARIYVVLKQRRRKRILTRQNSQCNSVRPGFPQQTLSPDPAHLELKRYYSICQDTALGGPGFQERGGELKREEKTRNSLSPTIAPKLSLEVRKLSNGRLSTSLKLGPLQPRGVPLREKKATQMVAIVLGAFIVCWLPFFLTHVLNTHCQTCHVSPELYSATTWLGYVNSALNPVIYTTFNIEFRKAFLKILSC
#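 Agonist mode: compounds and dopamine controls were applied to plated cells for 90 min at 37 degrees C after an overnight attachment at 1500 cells/well. Luminescent read-out followed 30 - 60 minutes at room temperature with DiscoveRx detection reagent.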
# D3 antag: qHTS of D3 Dopamine Receptor Antagonist: qHTS; D(3) dopamine receptor (Homo sapiens), P35462; D3R cells, DiscoveRx beta-arrestin luminescence, antagonist mode; hits give low values; max response, negative = inhibition, %; 360,000 tested, 2.5% active; AID 652054, 2013; in the data active means max response below about -50%; inconclusive means no clear call, values can overlap the other calls; further: on the % scale 0 is the no-effect control and ±100 the full control effect
#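 Cells expressing the human receptor were seeded at 1500 cells/well, incubated overnight at 37 degrees C in 5% CO2, then exposed to library compounds with dopamine controls for 90 minutes at 37 degrees C before luminescent detection.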
# Starred values were filed as active, the others as inactive; i = inactive; u = inconclusive; x = no result given. In the library only some 4.8% were active in any assay of this set; here they are far more common. Unless noted, the call rests on the fitted dose curve; in most records, active means well fitted curve in the direction sought with a large enough effect; inconclusive means small, poorly fitted or top-dose-only effect, or another doubt; inactive means no such curve, though single readings can be large; an effect the other way counts as inactive or inconclusive.
SMILES,HepG2 viability,ATXN viability,ATXN2 expr inh,TGFb SMAD3 inh,D3 ag,D3 antag
COc1cc(=O)n2c(c1C(=O)N(C)Cc1nccs1)CCN(Cc1c(F)ccc(F)c1F)CC2,x,i,x,x,x,x
C=CCn1c(SCC(=O)NC2CCCCC2)nnc1-c1sc(N)nc1C,16%,i,1%,-6%,-1,-51*
CCN1CCCC1CN(Cc1cc2ccc(C)cc2[nH]c1=O)C(=S)Nc1ccc(F)cc1 (stereo not given),-9%,i,-29%,7%,-25,-82*
O=C1C(Cc2ccccc2)Nc2ncnc(N3CCc4ccccc4C3)c2N1Cc1ccc(Cl)cc1 (stereo not given),-20%,u,u,18µM*,-23,-59*
O=C(O)C1CCCN1C(=O)c1cccs1 (stereo not given),-2%,u,6%,0%,2,7
CC1CN(CC(O)COC(c2ccc(Cl)cc2)c2ccc(Cl)cc2)CC(C)O1 (stereo not given),16µM*,u,u,u,-5,6
Cc1ccc(C)c(NC(=O)Cn2ncc3c([nH]c4ccccc43)c2=O)c1,4%,i,16%,5%,1,x
COc1cc(O)c(C(CCN2CCCC(C)C2)c2ccc(N(C)C)cc2)c(OC)c1 (stereo not given),-33%,u,3%,-1%,-25,-30
N#CCCN(Cc1cccnc1)S(=O)(=O)c1ccc2ccccc2c1,10µM*,u,-19%,-3%,-2,-10
COC(=O)CCn1cnc2onc(-c3cc(F)cc(F)c3)c2c1=O,-1%,i,3%,-28%,-3,x
CCCCC(F)(F)[C@@]1(O)CC[C@H]2[C@@H](CC(=O)[C@@H]2CCCCCCC(=O)O)O1,x,x,x,x,2,x
Cc1ccc(S(=O)(=O)Cn2nnnc2C(C(C)C)N2CCN(C(=O)c3ccco3)CC2)cc1 (stereo not given),-52%,i,7%,-2%,-3,-56*
CC(=O)c1c(C)oc2ccc(N(C(=O)c3ccncc3)S(=O)(=O)c3ccc(F)cc3C)cc12,-24%,i,u,u,-9,x
CCOC(=O)c1c(S(=O)(=O)N2CCCC(C(=O)N3CCN(c4cccc(C)c4C)CC3)C2)c(C)n(C)c1C (stereo not given),-23%,i,-4%,0%,-8,x
CCC1=NN(C(=O)C(=O)Nc2ccccc2OC)C(O)(C(F)(F)F)C1 (stereo not given),-41%,i,0%,u,-21,21
COc1ccc2[nH]cc(C(O)CN3CCN(c4ccccc4F)CC3)c2c1 (stereo not given),0%,i,-34%,1%,-25,-63*
COc1ccc(-n2ncc(C(=O)NCc3ccc4c(c3)OCO4)c2C2CCN(C(=O)OC(C)(C)C)CC2)cc1,-14%,x,x,u,-2,x
O=C(C[C@@H]1C[C@H]2c3cc(NC(=O)C4CCC4)ccc3O[C@H]2[C@@H](CO)O1)NCc1ccc(-c2ccccc2)cc1,16µM*,u,u,u,-7,u
Oc1c(C(Nc2ccccn2)c2ccccn2)ccc2cccnc12 (stereo not given),-16%,u,5µM*,-19%,-3,19
Cc1csc[n+]1CC(=O)c1ccccc1,-3%,x,x,3%,x,x
CC(C)C[C@@H](C(=O)NC1CCN(Cc2ccccc2)CC1)N1C(=O)N2CCc3c([nH]c4ccccc34)[C@@]2(C)C1=O,13µM*,25µM*,u,u,-34,-15
Cc1cc(/C=C2\C=Cc3ccccc32)cc(C)c1[N+](=O)[O-],-27%,x,x,-10%,x,x
Cc1cnc2c(C)cccc2c1C,26%,x,x,-7%,x,x
Cc1cccc(C)c1NC(=O)C(NC(=O)c1ccccn1)c1ccccc1[N+](=O)[O-] (stereo not given),-4%,i,x,-3%,4,10
Cc1cc(C)c(NC(=O)COCc2cc(-c3cccs3)on2)c(C)c1,-34%,x,x,-18%,-3,x
SMILES,HepG2 viability,ATXN viability,ATXN2 expr inh,TGFb SMAD3 inh,D3 ag,D3 antag
CCC(C)NCCCOc1ccc(Cl)cc1C(C)(C)C (stereo not given),-34%,i,-5%,-25%,-11,-69*
CCOC(=O)c1sc(NC(=O)CCN2CCCCCC2)c(C(=O)OCC)c1C,18µM*,i,1%,u,-1,-30
N=c1c2c(-c3ccccc3)c(-c3ccccc3)n(Cc3ccco3)c2ncn1Cc1ccccc1,-23%,i,-24%,-5%,0,-19
CCN1CCCC1CNC(=O)c1ccc(Sc2ccccc2Cl)c([N+](=O)[O-])c1 (stereo not given),-21%,i,7%,3%,-15,-75*
COCCNCCCCOc1c(Cl)cc(C)cc1Br,-42%,i,-27%,-10%,-4,-84*
Cc1cc(C)cc(OCC(=O)NNC(=S)NC(=O)C2CC2)c1,-12%,i,u,-21%,-6,-3
COc1ccc(Cl)cc1NS(=O)(=O)c1c(C)nc2scc(C)n2c1=O,-20%,i,-10%,-7%,-13,x
Cc1ccc(NC(=O)COC(=O)CCc2c(C)nc3ncnn3c2C)cc1C,8%,i,-5%,2%,1,7
CCOC(=O)c1sc(NC(=O)c2cc(-c3ccccc3C)nc3ccccc23)c(C#N)c1C,-31%,u,0%,u,33*,40
O=C1NCCCC1C(=O)N/N=C/c1cc([N+](=O)[O-])ccc1O (stereo not given),-23%,i,-20%,-19%,-12,0
Cc1cc(Br)cn2c(Cc3cccc(Cl)c3)c(-c3ccco3)nc12,x,u,-3%,x,-10,-63*
COc1ccc(CC(=O)NC(C)c2nnc(SCC(=O)c3ccc(Br)cc3)n2C)cc1 (stereo not given),5%,i,-5%,u,10,-56*
CCS(=O)(=O)c1ccc2oc(SCC(=O)NCCC3=CCCCC3)nc2c1,4%,i,6%,17%,11,-51*
Nc1nc(-c2cccs2)c(NC(=O)c2ccccc2)s1,-74%,22µM*,u,u,-18,-10
COC(=O)c1ccc(NC(=O)CSc2nc(=O)[nH]c3c2CCCC3)cc1,0%,x,x,4%,4,x
O=C1CCCc2cc3c(cc21)CCCC3,-7%,i,4%,-3%,16,2
COc1ccc(-c2nn(-c3ccccc3)cc2/C=N/O)cc1OC,-43%,i,x,-14%,0,1
COc1ccc2[nH]c(=O)c(C(c3nnnn3C3CCCC3)N3CCN(Cc4ccc5c(c4)OCO5)CC3)cc2c1 (stereo not given),2%,i,8%,-9%,-25,-54*
CCc1c(C)sc2c1CCN(C(=O)Nc1cc(C)ccc1OC)C2c1ccc(F)cc1 (stereo not given),-31%,i,-17%,-9%,-6,x
